The whole screen tested about 60,000 compounds, of which about 370 (0.62%) were called active. No stated cut-off is given here; in the data, active means inhibition above about 17%; inactive means the rest. The full list was thinned out, with actives kept by preference.
molecular target: Mitogen-activated protein kinase 10 (Homo sapiens) (UniProt P53779); experiment: inhibition of human JNK3 enzyme – biochemical, purified enzyme, primary screen (AID 746); settings: purified JNK3 kinase activity, HTS; at 8 µM; stronger effect = higher value;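 further: 0% = DMSO and 100% = reference inhibitor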
Sequence (P53779 whole entry, looked up): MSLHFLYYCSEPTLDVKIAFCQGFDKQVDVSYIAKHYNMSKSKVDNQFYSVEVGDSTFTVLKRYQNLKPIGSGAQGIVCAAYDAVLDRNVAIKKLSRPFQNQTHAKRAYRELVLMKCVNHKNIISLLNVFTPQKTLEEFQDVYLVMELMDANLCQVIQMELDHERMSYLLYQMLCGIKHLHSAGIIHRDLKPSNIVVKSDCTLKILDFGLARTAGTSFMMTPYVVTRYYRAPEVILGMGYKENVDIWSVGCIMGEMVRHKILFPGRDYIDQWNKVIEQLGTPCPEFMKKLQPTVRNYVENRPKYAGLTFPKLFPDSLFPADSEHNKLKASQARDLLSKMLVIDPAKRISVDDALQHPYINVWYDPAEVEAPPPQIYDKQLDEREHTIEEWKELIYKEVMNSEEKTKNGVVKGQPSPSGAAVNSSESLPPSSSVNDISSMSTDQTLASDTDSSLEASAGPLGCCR

inhibition, active:
COc1ccc(COC(=O)c2n[nH]c3ccccc23)cc1F 54.8%, CC(=O)Oc1ccc(C(=O)Nc2nccs2)cc1 31.3%, Cc1ccc2oc(=O)c3cnn(CC(=O)N4CCN(c5ccccn5)CC4)c3c2c1 37.2%, CCN(CC)S(=O)(=O)c1ccc2nc(COC(=O)c3n[nH]c4ccccc34)[nH]c2c1 95.8%

inhibition, inactive:
COc1ccc(NC(C)=O)cc1NC(=O)CN1CCN(c2ccccn2)CC1 2.12%, CC1=C(C)CC2C(=O)N(c3cccc4ccccc34)C(=O)C2C1 (stereo not drawn) 0%, Cc1cc(C(=O)N2CCN(c3ccccn3)CC2)c(C)o1 2.54%, Cc1cccc2cc(C#N)c(N3CCCC3)nc12 2.01%, COc1cccc2c(=O)n(CC(=O)N3CCCCCC3)ccc12 1.14%, Cc1ccc2oc(=O)c3cnn(CC(=O)N4CCCCCC4)c3c2c1 0.73%, C=CCNC(=O)CSc1nc2sc(C)c(C)c2c(=O)[nH]1 -0.43%, Cc1cc(C)n(C(=O)c2ccc(S(=O)(=O)N3CCCC3)cc2)n1 5.94%, COc1ccc(NC2CC(=O)N(C)C2=O)cc1 (stereo not drawn) -1.99%, O=C(NCCN1CCOCC1)c1c(F)c(F)c(F)c(F)c1F 7.3%, CCOC(=O)c1sc2nc(CSCC(=O)OCc3ccc(C(=O)OC)o3)[nH]c(=O)c2c1C 0.98%, Cc1cccc(NC(=O)CSC(N)=O)c1C -3.12%, O=P(O)(CP(=O)(c1ccccc1)c1ccccc1)c1ccccc1 -5.23%, COc1ccc(Cn2cccc(NC(=O)Nc3ccc(C#N)cc3)c2=O)cc1 2.85%, Cn1cccc1C(=O)Nc1nccs1 3.03%, CC(C)COC(=O)C1C2C=CC3(CN(C(C)c4ccc(Br)cc4)C(=O)C13)O2 (stereo not drawn) -6.16%, COc1ccccc1NC(=O)CSc1nnc(Cn2nnc(-c3ccccc3)n2)n1-c1ccccc1 -0.28%, Oc1c(C(c2cccs2)N2CCN(c3ccc(F)cc3)CC2)sc2ncnn12 (stereo not drawn) 1.85%, CCC(C)Sc1nnc(-c2c[nH]c3ccccc23)n1CCOC (stereo not drawn) -1.71%, CCSC1(SCC)N=C(N)C2(C#N)C(c3ccccc3)NC(C)=CC12C#N (stereo not drawn) 0.03%, Cc1ccsc1C(=O)OCC(=O)c1cc(C)n(CC2CCCO2)c1C (stereo not drawn) 1.34%, Cc1ccc(CNC(=O)CCCNC(=O)c2ccc(Cl)cc2)n1C 10.2%, Clc1ccc(Cc2nnc(-c3cccs3)o2)cc1 2.19%, CCOC(=O)c1cc2sccc2n1Cc1ccc(C#N)cc1 4.65%, Cc1ccccc1NC(=O)c1cnn(-c2ccccc2)c1NC(=O)c1ccco1 -3.45%, CCOc1ccccc1C1NC(=O)NC(C)=C1C(=O)OCc1ccco1 (stereo not drawn) 2.09%, CCOC(=O)c1cccc(NC(=O)CCc2c(C)nc3ncnn3c2C)c1 4.2%, Cc1ccn2cc(-c3nonc3C)cc2c1 2.16%, Brc1ccc(OCCn2ccnc2)cc1 1.14%, CS(=O)(=O)N1CCCC(C(=O)N2CCOCC2)C1 (stereo not drawn) 6.57%, Cc1cc(C)n(C(=O)c2ccc(C)c(S(=O)(=O)N3CCOCC3)c2)n1 1.61%, CCCC(=O)N=c1sc2cccc(F)c2n1C -1.7%, CCN(CC)S(=O)(=O)c1cccc(C(=O)NCC(=O)OCC(=O)NCc2ccccc2)c1 -1.17%, Cc1ccc2c(c1)C(O)(CC(=O)c1cccnc1)C(=O)N2 (stereo not drawn) 4.44%, CCOC(=O)N1CCN(S(=O)(=O)c2cc3c(cc2C)NC(=O)CO3)CC1 1.04%, CC12CN(Cc3ccccc3)CC(C)(CN(Cc3ccccc3)C1)C2=NO 1.42%, CCc1ccccc1N(CC(=O)N1CCN(c2ccccc2F)CC1)S(C)(=O)=O 2.83%, COC(=O)c1cc(Cl)c(NC(=O)c2ccco2)cc1OC -6.35%, CC(=O)N1CCN(c2ccc(NCc3ccc(C(C)C)cc3)cc2)CC1 -4.46%, O=C(CSC1=NCCS1)Nc1nc(-c2ccccc2)cs1 0.48%, O=C1c2ccccc2-c2ncnc3c(N4CCOCC4)cc(N4CCOCC4)c1c23 -9.75%, Cn1c(=O)c2c(nc(SCCNS(=O)(=O)c3ccccc3)n2C)n(C)c1=O -3.56%, COc1ccccc1-c1c(C)nn2c(C)c(C(C)=O)cnc12 0.53%, CN(C)/C=C1/C(=O)Nc2ccccc21 -8.06%, COc1ccc(N2CCN(Cc3cc(=O)oc4ccc5ccccc5c34)CC2)cc1 11.2%, CCCC(=O)Nc1ccc2c(c1)nc1n2CCSC1 -5.4%, O=C(Cn1[nH]c(=O)c2ccccc2c1=O)Nc1cccc(-c2nnc3n2CCCCC3)c1 -2.76%, COC(=O)c1cc(NC2c3ccccc3C(=O)N2c2ccc(Cl)cn2)cc(C(=O)OC)c1 (stereo not drawn) 1.5%, O=S(N1CCCCCC1)C12CC3CC(CC(C3)C1)C2 (stereo not drawn) 8.25%, COC(=O)c1c(NC(=O)CCN2CCOCC2)sc2c1CCCC2 -3.4%, CCN=C1SC(CC(=O)Nc2ccc(C)cc2)C(=O)N1CC (stereo not drawn) 0.86%, O=C(COc1ncnc2ccccc12)NC(=O)NCc1ccccc1 1.94%, COc1ccc(CCNC(=O)CCn2c(=O)oc3ccccc32)cc1OC -2.91%, Cc1nc2c(-c3ccc(F)cc3)c(C)nn2c(C)c1CCC(=O)N1CCN(c2ccccn2)CC1 1.08%, CCOC(=O)c1ccc(Nc2cc(C)nc3nc(C)nn23)cc1 -10.1%, O=P(c1cccs1)(c1cccs1)c1cccs1 -3.85%, CCOC(=O)c1ccc(COC(=O)c2cc(=O)[nH]c3ccccc23)o1 -6.13%, Cc1ccccc1CSc1nnc(Cn2c(=O)sc3ccccc32)n1C 0.98%, Cc1ccsc1CNn1cnnc1SCc1ccccc1F -1.56%, CC(=O)NC(C)(C)C1CC=C(C)/C(=N\O)C1 (stereo not drawn) 0.98%, Nc1nonc1C(=O)NCCc1ccccc1 2.83%, COc1ccc(C(=O)CSc2nccc(=O)[nH]2)cc1 -1.11%, O=C(Cn1cnc2c(cnn2-c2ccccc2)c1=O)NCc1ccccc1 3.12%, Cc1cc(N2CCCC2)n2nc(C)c(-c3ccccc3)c2n1 -0.31%, COc1ccc(O)c(C=Nc2cc(C)on2)c1 0.04%, COc1ccccc1C(=O)N1CCN=C1SCc1cccnc1 -7.75%, CS(=O)(=O)N1CCN(C(=O)Cc2ccccc2)CC1 7.69%, CN(C(=O)C1CCOC1)c1nnc(-c2cccnc2)s1 (stereo not drawn) -0.13%, COc1cc(Br)cc(/C=N/c2ncn[nH]2)c1O -2.89%, C=C(C)Cn1c(N2CCCC2)nc2c1c(=O)[nH]c(=O)n2C 2.48%, COC(=O)c1cc(C(=O)CSc2nc(C)cc(C)n2)ccc1O 1.84%, O=C(NCC12CC3CC(C1)CC(CNC(=O)N1CCCC1)(C3)C2)N1CCCC1 2.23%, CCOC(=O)CC1C(=O)NCCN1C(=O)COc1ccc(Br)cc1C (stereo not drawn) 1.6%, O=C1NC2(CCCCC2)N=C1c1ccccc1 0.31%, CNC(=O)c1nnn(-c2ccccc2)c1C(=O)NC -3.49%, CCCOC(=O)Nc1ccccc1C(N)=O -5.47%, O=C(C1CCC1)N1CCc2cc(S(=O)(=O)NCc3cccnc3)ccc21 -6.87%, CCCC(=O)NC(C)C(c1cccs1)N1CCN(c2ccccc2)CC1 (stereo not drawn) 0.41%, NC(=O)C1(N2CCCCC2)CCN(C(=O)c2ccc(C#Cc3ccccc3)o2)CC1 -2.13%, CCOC(=O)C1CCN(C(=O)COc2cc(C)c(Br)c(C)c2)CC1 6.51%, COc1ccc(CCN(C)C(=O)C2CCCN(Cc3ccc(OC)c(OC)c3)C2)cc1OC (stereo not drawn) 4.04%, CCCCc1nc2ccccc2c(=O)n1NC(=O)c1c(O)c2cccc3c2n(c1=O)CC3 -6.2%, CC1=C(C(N)=O)C(c2ccc3c(c2)OCO3)n2nc(-c3cccc(C)c3)nc2N1 (stereo not drawn) 5.86%, CCOc1cc2c(cc1OCC)C(C(=O)O)C(c1ccc(OC)c(O)c1)N(C)C2=O (stereo not drawn) -0.42%, Cn1cccc1Cc1nnc(SCC(=O)NCc2ccc3c(c2)OCO3)n1CCc1ccccc1 -1.11%, CCOC(=O)C1CCCN(C(=O)Cn2ncc3c(=O)oc4ccc(C)cc4c32)C1 (stereo not drawn) 0.71%, O=C(Nc1nsc(-c2ccccc2)n1)c1ccncc1 1.54%, CCOc1cc(C(=O)Nc2ncccn2)cc(OCC)c1OCC -1.81%, CCn1cc(C(=O)N2CCN(C3CCCCC3)CC2)c2cc(OC)c(OC)cc2c1=O -1.36%, O=C1NC(c2ccncc2)Nc2sc3c(c21)CCCC3 (stereo not drawn) 4.12%, COc1ccc(-c2cc(C(=O)NC(C(=O)O)C(C)C)c(C)o2)cc1OC (stereo not drawn) 1.2%, N#Cc1c(/N=C/N2CCCC2)oc(-c2ccccc2)c1-c1ccccc1 -3.67%, O=C(Nc1cc(C(F)(F)F)ccc1Cl)c1cc(C2CC2)on1 4.08%, Cc1nc2ccccc2cc1O -3.12%

Source: PubChem BioAssay AID746 (The Scripps Research Institute Molecular Screening Center, 2007)
